m-calpain inh = blocks pig calpain II enzyme activity; inhibition, % at 16 µM; purified calpain II, fluorogenic peptide substrate, 30 min; AID 1236; 220,000 tested, 0.37% active;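 active means inhibition above about 50%, limit read from the data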
beta cell repl = inducers of beta-cell replication in MIN6 cells | MIN6 cells proliferation, ATPlite luminescence, 48 h; cells starved in 0.2% serum; 100% = growth in 10% serum | proliferation, % at 10 µM | 330,000 tested, 0.29% active | AID 2380;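 active means compounds whose signal lies at least 3.5 SD above the mean of all wells on their plate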;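 further: 0% = DMSO-treated cells in low-serum medium and 100% = 10% serum control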
H9c2 protect = protects H9c2 cardiomyocytes from peroxide injury; AID 588492; protection from H2O2 cell death, % at 20 µM; H2O2 injury protection, ATPLite, 2 h; 360,000 tested, 0.63% active;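 active means compounds giving at least 50% protection of heart cells from peroxide-induced death in the single-dose screen, raw or plate-pattern-corrected value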;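 further: 0% = DMSO wells with peroxide and 100% = DMSO wells without peroxide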
H9c2 TAG inh = inhibitors of triacylglycerol accumulation; inhibition, % at 12.5 µM; AID 651582; H9c2 cells, Nile Red lipid (TAG) fluorescence; cells loaded with 200 µM oleic acid; 230,000 tested, 0.66% active;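 active means pattern-corrected inhibition of lipid staining of at least 50% with the nuclear-stain viability signal not falling by more than 50%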;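 further: 0% = DMSO wells and 100% = triacsin C control wells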
FAS TE block = FAS thioesterase (human) inhibition; recombinant FAS-TE, OMFH fluorogenic substrate, fluorescence endpoint; inhibition, % at 15 µM; 360,000 tested, 0.67% active; AID 602261;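 active means compounds whose normalised, plate-corrected inhibition of enzyme fluorescence in the single-dose primary screen is 50% or more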;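 further: 0% = DMSO with enzyme and 100% = substrate without enzyme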
aDG glyco up = alpha-DG glycosylation activation; AID 624168; Pro5-aDG cells, alpha-DG glycosylation AlphaScreen (IIH6); 0% Pro5, 100% B10-LARGE cell signal; activation, % at 10 µM; 360,000 tested, 0.22% active;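 active means activation of at least 8% versus controls, or a plate z-score of at least 8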;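 further: Pro5 are CHO cells carrying HIG-tagged alpha-DG that lacks glycosylation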
FAS-TE inh conf = confirmation of human fatty acid synthase thioesterase inhibitors; shares compounds with FAS TE block; recombinant FAS-TE, OMFH fluorogenic substrate, fluorescence; inhibition, % at 15 µM; 2,300 tested, 45% active;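 active means compounds inhibiting the enzyme by at least 50% at 15 µM in any one of the replicates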;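 further: 0% = enzyme with DMSO only and 100% = wells lacking enzyme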
* marks the source's active call; other numbers are inactive results; x = not tested or not shown. The list is not random: actives were taken first. Their share in the collection is about 2.3%.

SMILES	m-calpain inh	beta cell repl	H9c2 protect	H9c2 TAG inh	FAS TE block	aDG glyco up	FAS-TE inh conf
COc1ccc(S(=O)(=O)N2CCOCC2)cc1NC(=O)c1ccc(SC)cc1OC	x	x	3.8	16.7	32.0	0.0	x
COc1ccccc1[C@@H]1C(c2ccccc2)=NN(c2ccc(Br)cc2)[C@H]1C(=O)N1CCOC1=O	x	x	6.8	9.9	73.6*	-0.2	13.2
O=S(=O)(c1ccc(Cl)cc1)N1CCCC(c2nc(-c3ccc(F)cc3)no2)C1 (centres undefined)	x	-5.3	-12.4	-31.9	64.0*	0.7	45.9*
CN(C(=O)COC(=O)c1cc([N+](=O)[O-])ccc1N1CCOCC1)C1CCCCC1	x	x	0.1	-10.1	88.6*	-0.1	92.5*
COc1ccc(N2C(=O)NC3CC2(C)Oc2ccc(Br)cc23)cc1OC (centres undefined)	-103.1	-3.7	-0.8	-7.7	59.1*	0.0	74.1*
CN1CCN(CCC(=O)N/N=C/c2ccccc2F)CC1	-20.6	-2.4	7.3	-19.6	-5.3	0.1	x
N#C/C(=C\c1c(N2CCN(c3ccccc3)CC2)nc2ccccn2c1=O)S(=O)(=O)c1ccccc1	x	1.5	5.9	x	70.6*	-0.2	9.1
OC[C@@H]1CN(Cc2cccs2)C[C@H](n2cnc3c(N4CCOCC4)ncnc32)O1	x	x	8.2	-1.0	-7.2	-0.2	x
COc1ccc(CNCc2ccco2)cc1OCc1ccccc1	10.4	-0.9	-3.7	x	-4.5	0.4	x
CC(C)C[C@@]12C(=O)N(c3cccc(Cl)c3)C(=O)N1[C@H](c1ccc(Cl)cc1)[C@@H]1C(=O)N(C3CCCCC3)C(=O)[C@@H]12	x	-6.0	1.0	x	89.8*	0.7	28.3
Cc1ccccc1NS(=O)(=O)c1ccc(C(=O)NCC(c2ccccc2)N(C)C)cc1 (centres undefined)	x	-2.4	-3.5	-3.1	-5.5	-0.2	x
CC1(C)NC(=O)N(CC(=O)OCC(=O)c2ccc(Br)s2)C1=O	x	-0.4	-2.8	-15.9	-4.4	-0.1	x
COc1ccc(-c2c([C@H]3[C@H]4C=CC[C@@H](C)[C@@H]4C(=O)N3Cc3ccccc3)ccc3ccccc23)cc1OC	-72.6	-7.8	-20.3	15.8	54.7*	-0.4	13.6
COCCn1ccc2c(OCC(=O)Nc3cc(OC)ccc3OC)cccc2c1=O	x	2.3	35.8	28.2	5.5	-0.4	x
COc1ccc(-c2sc(C(=O)c3ccc(Cl)cc3Cl)cc2CC(=O)O)cc1	x	-1.1	6.5	x	-17.9	-0.1	x
COc1ccc(C2CC(c3ccc([N+](=O)[O-])cc3)=NN2C(=O)c2ccccc2)cc1OC (centres undefined)	-22.4	-3.3	-10.7	x	20.6	-0.3	x
c1ccc(-c2nc3c4ccccc4ccn3c2Cc2ccsc2)cc1	x	x	-4.2	x	9.9	-0.2	x
N#Cc1c(/N=C/c2ccc(-c3ccc(C(=O)O)c(Cl)c3)o2)sc2c1CCCC2	x	-4.1	-10.8	-1.8	50.2*	-0.1	41.5
O=C(Nc1ccc(S(=O)(=O)N2CCOCC2)cc1)c1cc([N+](=O)[O-])ccc1Cl	x	-4.9	2.6	5.2	65.2*	0.0	42.1
COc1ccc(-c2noc(CCC(=O)NCCc3cccc(C)c3)n2)cc1	6.5	1.6	-5.7	x	7.2	0.5	x
COc1ccc(C(=O)N/C(=C\c2cn(S(=O)(=O)N(C)C)c3ccccc23)C(=O)NCCCn2ccnc2)cc1	x	2.8	-0.8	x	54.0*	0.0	37.5
COc1cccc(CNC(=S)Nc2ccc3c(c2)c(=O)n(C)n3Cc2ccccc2)c1	x	x	-5.4	9.1	2.2	0.2	x
COc1ccc(NC(=O)/C(Cl)=C(/Cl)S(=O)Cc2ccc(Cl)cc2)cn1 (centres undefined)	-13.6	-4.9	-20.9	88.0*	61.5*	-0.6	68.3*
CCOC(=O)c1cc2c(=O)n3ccccc3nc2n(Cc2ccco2)c1=NC(=O)c1ccc(OC)cc1	-216.2	-3.3	43.8	-4.1	63.9*	0.0	47.2*
CCCn1c(CN2CCN(c3cccc(Cl)c3)CC2)nc2c1c(=O)n(C)c(=O)n2C	-38.0	-6.7	-23.1	-10.2	34.2	0.8	x
SMILES	m-calpain inh	beta cell repl	H9c2 protect	H9c2 TAG inh	FAS TE block	aDG glyco up	FAS-TE inh conf
O=C(Nc1ccc(Br)cc1)c1cccc(-n2cnnn2)c1	x	-1.3	-3.4	x	52.4*	0.2	30.5*
CC(C)(C)C(=O)Nc1nc(C2CCCN2S(=O)(=O)c2ccc(Cl)cc2)cs1 (centres undefined)	12.5	-1.2	-18.1	x	55.1*	2.9	64.6*
NC(=O)c1c(NC(=O)c2ccccc2F)sc2c1CCCC2	x	-3.1	-6.3	8.2	12.8	-0.1	x
CCCCCn1c(CN2CCN(c3cccc(Cl)c3)CC2)nc2c1c(=O)n(C)c(=O)n2C	x	-2.2	-17.2	x	79.0*	0.4	35.3*
Cc1nc2ccc([N+](=O)[O-])cc2c(=O)n1Cc1ccc(Cl)cc1	x	0.1	-6.3	x	82.8*	0.3	84.8*
COc1cc2ncc(S(=O)(=O)c3ccccc3)c(N3CCCC(C)C3)c2cc1OC (centres undefined)	x	-6.1	5.2	9.2	78.5*	0.6	70.8*
CCCC(=O)N1CCCC1(C)C(=O)NCCc1ccccn1 (centres undefined)	x	x	-2.0	3.9	-2.7	0.0	x
CC(CCc1ccccc1)NC(=O)c1cccc([N+](=O)[O-])c1 (centres undefined)	2.4	0.0	-2.3	-7.1	61.6*	0.5	70.1*
CCCCCN(CCCCC)C(=O)C(CCC(=O)O)NC(=O)c1ccc(Cl)c(Cl)c1 (centres undefined)	x	-2.9	-2.7	1.0	71.8*	0.0	73.6*
CC(C)C[C@@]12C(=O)N(c3cccc(Br)c3)C(=O)N1[C@H](c1ccc(Cl)cc1)[C@@H]1C(=O)N(C3CCCCC3)C(=O)[C@@H]12	x	-7.5	-2.8	x	91.8*	0.0	18.7
CN(C(=O)CSc1nnc(-c2ccc(Cl)cc2)n1C)C1CCS(=O)(=O)C1 (centres undefined)	x	1.9	-5.6	-2.2	-7.1	0.1	x
CCOC(=O)[C@]12Cc3c(cc(OC)c(OC)c3OC)[C@H]1N(C1CCCCC1)C(=O)c1cc(OC)ccc12	x	x	x	x	50.2*	-0.5	37.9
COc1ccc(CCNC(=O)CNC(=O)N2CC(=O)Nc3ccccc32)cc1OC	x	x	2.5	-13.3	-10.0	0.1	x
COc1ccc(C2CC(c3ccccc3)=NN2C(=O)COC(=O)c2cccc(S(=O)(=O)N(C)C)c2)cc1 (centres undefined)	-13.2	-2.9	-2.4	x	71.8*	0.4	-0.2
O=C(CCl)N1CCCC1c1ccc2c(c1)OCCO2 (centres undefined)	x	-4.0	0.8	x	0.4	-0.2	x
Cc1ccc(N2C(=O)N3[C@H](c4ccc(Cl)cc4)[C@@H]4C(=O)N(C5CCCCC5)C(=O)[C@@H]4[C@]3(Cc3ccccc3)C2=O)cc1	x	-6.2	-3.5	31.8	93.0*	0.4	37.5

From PubChem BioAssay
